# Measured values taken from the supplement of paper PMC7411054.
# Counter-ions that a name gives are not always drawn.
# Experiments:
# Assay in all cases: lowest phenotypically active concentration; higher = less potent
# Conditions in all cases: treatment time: 24 h
# [1] = test system: WPMY1-TUBA1B-RELA
# In short: (§1)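 Fifteen gene-edited A549, HepG2 and WPMY1 reporter lines (BFP segmentation plus GFP and RFP/FusionRed markers) were treated at 0.3, 1, 3 or 9 µM for 24 h, four wells each, then imaged live. Live-cell features per well were normalised to DMSO control wells. Deviation required ≥3 of 4 wells beyond the 95th percentile of DMSO Euclidean distances, and reproducibility required median replicate Pearson correlation above the 95th percentile of non-replicates. Phenotypic activity needed both criteria.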
# [2] = test system: HepG2-TP53BP1-CLTA
# In short: as §1
# [3] = test system: HepG2-TUBA1B-RELA
# In short: as §1
# [4] = test system: A549-ACTB-RAB5A
# In short: as §1
# [5] = test system: A549-GM130-SQSTM1
# In short: as §1
# [6] = test system: A549-TUBA1B-RELA
# In short: as §1
# [7] = test system: HepG2-CANX-COX4
# In short: as §1
# [8] = test system: HepG2-ACTB-RAB5A
# In short: as §1
# [9] = test system: A549-CANX-COX4
# In short: as §1
# [10] = test system: A549-TP53BP1-CLTA
# In short: as §1
smiles,measurement,setting,value
NS(=O)(=O)C#Cc1ccccc1 [pifithrin-mu],lowest phenotypically active concentration,[1],9 µM
Cc1nc[nH]c1C1CCN(c2nc3cccc4c3n2CCC4=O)CC1,lowest phenotypically active concentration,[2],9 µM
O=c1cc(-c2ccc(O)cc2)oc2cc(O)cc(O)c12 [Apigenin],lowest phenotypically active concentration,[2],9 µM
same,lowest phenotypically active concentration,[3],9 µM
same,lowest phenotypically active concentration,[1],9 µM
Oc1cc(O)cc(/C=C/c2ccc(O)c(O)c2)c1 [Piceatannol],lowest phenotypically active concentration,[1],9 µM
C#CCN[C@@H]1CCc2ccccc21 [rasagiline],lowest phenotypically active concentration,[2],9 µM
same,lowest phenotypically active concentration,[3],9 µM
NCCCCNS(=O)(=O)c1ccc2c(Cl)cccc2c1 [W-13 hydrochloride],lowest phenotypically active concentration,[1],9 µM
c1ccc(-c2cnn3cc(-c4ccc(OCCN5CCOCC5)cc4)cnc23)cc1,lowest phenotypically active concentration,[3],3 µM
CN(C)CCOC(c1ccccc1)c1ccccc1 [diphenhydramine],lowest phenotypically active concentration,[1],9 µM
O=S(c1ccccc1)c1ccc2nnnn2n1 (configuration not stated),lowest phenotypically active concentration,[4],9 µM
same,lowest phenotypically active concentration,[1],9 µM
COc1ccc(CCN(C)CCCC(C#N)(c2ccc(OC)c(OC)c2)C(C)C)cc1OC (configuration not stated) [verapamil],lowest phenotypically active concentration,[4],9 µM
same,lowest phenotypically active concentration,[5],9 µM
same,lowest phenotypically active concentration,[6],9 µM
COc1cc2nc(N3CCN(C(=O)c4ccco4)CC3)nc(N)c2cc1OC [prazosin],lowest phenotypically active concentration,[7],9 µM
same,lowest phenotypically active concentration,[3],9 µM
C=C[C@H]1CN2CC[C@H]1C[C@H]2[C@H](O)c1ccnc2ccc(OC)cc12 [Quinine dihydrochloride],lowest phenotypically active concentration,[4],9 µM
same,lowest phenotypically active concentration,[5],3 µM
CC(C)C(=O)Nc1ncc(-c2cc(C(F)F)nn2-c2c(Cl)cccc2Cl)s1,lowest phenotypically active concentration,[4],≤ 0.3 µM
same,lowest phenotypically active concentration,[8],3 µM
same,lowest phenotypically active concentration,[7],9 µM
same,lowest phenotypically active concentration,[1],3 µM
NC(=O)c1sc2c([N+](=O)[O-])cc(C(F)(F)F)cc2[n+]1[O-] [Cyclapolin 9],lowest phenotypically active concentration,[1],9 µM
Nc1ccn([C@@H]2O[C@H](CO)[C@@H](O)C2(F)F)c(=O)n1 [gemcitabine],lowest phenotypically active concentration,[9],≤ 0.3 µM
same,lowest phenotypically active concentration,[10],≤ 0.3 µM
same,lowest phenotypically active concentration,[8],≤ 0.3 µM
same,lowest phenotypically active concentration,[7],≤ 0.3 µM
same,lowest phenotypically active concentration,[2],≤ 0.3 µM
same,lowest phenotypically active concentration,[3],≤ 0.3 µM
same,lowest phenotypically active concentration,[1],≤ 0.3 µM
CN1C/C(=C/c2ccc(B(O)O)cc2)C(=O)/C(=C/c2ccc(B(O)O)cc2)C1,lowest phenotypically active concentration,[9],≤ 0.3 µM
same,lowest phenotypically active concentration,[10],≤ 0.3 µM
same,lowest phenotypically active concentration,[8],≤ 0.3 µM
same,lowest phenotypically active concentration,[7],3 µM
same,lowest phenotypically active concentration,[2],9 µM
same,lowest phenotypically active concentration,[3],3 µM
same,lowest phenotypically active concentration,[1],3 µM
CCN1CCN(c2cc(-c3ccc(F)cc3)c3c(n2)CCCCCC3)CC1 [blonanserin],lowest phenotypically active concentration,[10],9 µM
same,lowest phenotypically active concentration,[8],9 µM
same,lowest phenotypically active concentration,[7],9 µM
same,lowest phenotypically active concentration,[2],3 µM
same,lowest phenotypically active concentration,[3],3 µM
same,lowest phenotypically active concentration,[1],9 µM
Oc1ccc(Nc2nc(-c3ccc(Cl)cc3)cs2)cc1,lowest phenotypically active concentration,[9],3 µM
same,lowest phenotypically active concentration,[10],9 µM
same,lowest phenotypically active concentration,[7],9 µM
same,lowest phenotypically active concentration,[1],9 µM
COc1cc([C@@H]2c3cc4c(cc3[C@@H](O[C@@H]3O[C@@H]5CO[C@@H](C)O[C@H]5[C@H](O)[C@H]3O)[C@H]3COC(=O)[C@H]23)OCO4)cc(OC)c1O [etoposide],lowest phenotypically active concentration,[9],1 µM
same,lowest phenotypically active concentration,[10],≤ 0.3 µM
same,lowest phenotypically active concentration,[8],1 µM
same,lowest phenotypically active concentration,[7],1 µM
same,lowest phenotypically active concentration,[2],≤ 0.3 µM
same,lowest phenotypically active concentration,[3],1 µM
same,lowest phenotypically active concentration,[1],≤ 0.3 µM
CCN1CCN(C(c2cccnc2)c2cc(Cl)c3cccnc3c2O)CC1 (configuration not stated),lowest phenotypically active concentration,[9],3 µM
same,lowest phenotypically active concentration,[10],3 µM
same,lowest phenotypically active concentration,[8],9 µM
same,lowest phenotypically active concentration,[7],9 µM
same,lowest phenotypically active concentration,[2],9 µM
same,lowest phenotypically active concentration,[3],9 µM
CCN(CC)CCCC(C)Nc1ccnc2cc(Cl)ccc12 (configuration not stated) [chloroquine],lowest phenotypically active concentration,[10],9 µM
same,lowest phenotypically active concentration,[8],3 µM
same,lowest phenotypically active concentration,[7],9 µM
same,lowest phenotypically active concentration,[2],9 µM
same,lowest phenotypically active concentration,[3],1 µM
same,lowest phenotypically active concentration,[1],9 µM
O=c1cc(-c2cccc3c2Sc2ccccc2S3)oc(N2CCOCC2)c1,lowest phenotypically active concentration,[8],3 µM
same,lowest phenotypically active concentration,[7],3 µM
same,lowest phenotypically active concentration,[2],9 µM
same,lowest phenotypically active concentration,[3],9 µM
